From PubChem BioAssay (NCI)
Compounds without any hit were thinned out: in the full panel of roughly 83,000, 20% have a hit.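 Compound tested at a single concentration for 48 hours in 96-well plates; a percent growth value below 10 was scored as active.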 The source made the active and inactive calls.

Columns and labels:
Experiment in all cases: NCI-60 one-dose screen, 48 h (100 = growth as untreated, 0 = no growth, -100 = all killed)
Details in all cases: 10 µM unless noted
SR leukemia = test system: SR leukemia
RPMI-8226 leukemia = test system: RPMI-8226 leukemia
OVCAR-8 ovarian = test system: OVCAR-8 ovarian
OVCAR-5 ovarian = test system: OVCAR-5 ovarian
OVCAR-4 ovarian = test system: OVCAR-4 ovarian
SK-OV-3 ovarian = test system: SK-OV-3 ovarian
IGROV1 ovarian = test system: IGROV1 ovarian
OVCAR-3 ovarian = test system: OVCAR-3 ovarian
HS 578T breast = test system: HS 578T breast
NCI/ADR-RES ovarian = test system: NCI/ADR-RES ovarian
T-47D breast = test system: T-47D breast
BT-549 breast = test system: BT-549 breast
MDA-MB-435 melanoma = test system: MDA-MB-435 melanoma
SW-620 colon = test system: SW-620 colon
MCF7 breast = test system: MCF7 breast
HCT-116 colon = test system: HCT-116 colon
HCC-2998 colon = test system: HCC-2998 colon
KM12 colon = test system: KM12 colon

Measured: growth

COc1cc(C2CC(c3ccc(C)cc3)=NN2C=O)ccc1Oc1ccnc2cc(Cl)ccc12 (centres undefined)
active: SK-OV-3 ovarian -15.4% | HS 578T breast 7.47%
inactive: SR leukemia 96.6% | RPMI-8226 leukemia 87.8% | OVCAR-8 ovarian 60.3% | OVCAR-5 ovarian 98% | OVCAR-4 ovarian 95.8% | IGROV1 ovarian 77.2% | OVCAR-3 ovarian 39.5% | NCI/ADR-RES ovarian 65.8% | T-47D breast 76% | BT-549 breast 43.8% | MDA-MB-435 melanoma 99% | SW-620 colon 102% | MCF7 breast 79.1% | HCT-116 colon 46.5% | HCC-2998 colon 69.6% | KM12 colon 104%

N=C(N)c1ccc(-c2ccc(-c3ccco3)o2)cc1F
inactive: OVCAR-8 ovarian 45% | OVCAR-5 ovarian 17.8% | OVCAR-4 ovarian 42% | SK-OV-3 ovarian 40.1% | IGROV1 ovarian 11.9% | OVCAR-3 ovarian 54.1% | HS 578T breast 48.8% | NCI/ADR-RES ovarian 45.2% | BT-549 breast 25%
active: SR leukemia -9.28% | RPMI-8226 leukemia -23.2% | T-47D breast -27.8% | MDA-MB-435 melanoma -59.1% | SW-620 colon -11.3% | MCF7 breast -13.7% | HCT-116 colon -21.2% | HCC-2998 colon -74.7% | KM12 colon 4.94%

CCOC(=O)C(CCCCC(NC(C)=O)(C(=O)OCC)C(=O)OCC)(NC(C)=O)C(=O)OCC
inactive: SR leukemia 99.8% | RPMI-8226 leukemia 103% | OVCAR-8 ovarian 107% | OVCAR-5 ovarian 103% | OVCAR-4 ovarian 107% | SK-OV-3 ovarian 96.9% | IGROV1 ovarian 106% | OVCAR-3 ovarian 107% | HS 578T breast 104% | NCI/ADR-RES ovarian 98.4% | T-47D breast 89.4% | BT-549 breast 107% | MDA-MB-435 melanoma 104% | SW-620 colon 104% | MCF7 breast 98.3% | HCT-116 colon 105% | HCC-2998 colon 109% | KM12 colon 100%

C=C1C(=O)O[C@H]2[C@H]1CC/C(COC(=O)NCc1cccc(OC)c1)=C\CC[C@@]1(C)O[C@@H]21
inactive: OVCAR-8 ovarian 46.1% | OVCAR-5 ovarian 66.6% | OVCAR-4 ovarian 49% | SK-OV-3 ovarian 71.6% | IGROV1 ovarian 32.8% | HS 578T breast 75.7% | NCI/ADR-RES ovarian 57.3% | T-47D breast 11.9% | BT-549 breast 16.6% | MDA-MB-435 melanoma 45.5% | HCC-2998 colon 81.6% | KM12 colon 88%
active: SR leukemia 8.59% | RPMI-8226 leukemia -23.1% | OVCAR-3 ovarian -7.55% | SW-620 colon -35.4% | MCF7 breast 8.22% | HCT-116 colon -70.9%

CCCCCCCOc1cccc(/C=C2\N=C3SCCCN3C2=O)c1
inactive: SR leukemia 105% | RPMI-8226 leukemia 91.7% | OVCAR-8 ovarian 102% | OVCAR-5 ovarian 115% | OVCAR-4 ovarian 85.6% | SK-OV-3 ovarian 107% | IGROV1 ovarian 98.7% | OVCAR-3 ovarian 90.6% | HS 578T breast 109% | NCI/ADR-RES ovarian 97% | BT-549 breast 100% | MDA-MB-435 melanoma 100% | SW-620 colon 99.3% | MCF7 breast 92.1% | HCT-116 colon 88.6% | HCC-2998 colon 110% | KM12 colon 85.8%
active: T-47D breast -15.5%

CC(C)(C)c1ccc(OC(=O)Nc2ccccc2)cc1
inactive: SR leukemia 76.3% | RPMI-8226 leukemia 105% | OVCAR-8 ovarian 105% | OVCAR-5 ovarian 106% | OVCAR-4 ovarian 113% | SK-OV-3 ovarian 110% | IGROV1 ovarian 107% | OVCAR-3 ovarian 105% | HS 578T breast 103% | NCI/ADR-RES ovarian 106% | T-47D breast 99.7% | BT-549 breast 87.5% | MDA-MB-435 melanoma 107% | SW-620 colon 106% | MCF7 breast 110% | HCT-116 colon 97.4% | HCC-2998 colon 107% | KM12 colon 104%

CS(=O)(=O)c1ccc(C(=O)N/N=C/c2ccc3c(c2)OCO3)cc1
inactive: SR leukemia 110% | RPMI-8226 leukemia 102% | OVCAR-8 ovarian 93.8% | OVCAR-5 ovarian 116% | OVCAR-4 ovarian 109% | SK-OV-3 ovarian 107% | IGROV1 ovarian 113% | OVCAR-3 ovarian 99.4% | HS 578T breast 100% | NCI/ADR-RES ovarian 110% | T-47D breast 97.3% | BT-549 breast 109% | MDA-MB-435 melanoma 102% | SW-620 colon 105% | MCF7 breast 95% | HCT-116 colon 98.1% | HCC-2998 colon 93% | KM12 colon 95.9%

CC1OC(n2c3ccccc3c3c4c(c5c6ccccc6[nH]c5c32)C(=O)N(CCN[C@H]2CCC[C@@H]2N)C4=O)CC(O)C1O (some centres undefined)
active: SR leukemia -1.11% | RPMI-8226 leukemia 4.77% | MCF7 breast 6.49%
inactive: OVCAR-8 ovarian 27.7% | OVCAR-5 ovarian 80.4% | OVCAR-4 ovarian 34.9% | SK-OV-3 ovarian 40.7% | IGROV1 ovarian 36.4% | OVCAR-3 ovarian 52.7% | HS 578T breast 52.3% | NCI/ADR-RES ovarian 88.2% | T-47D breast 29% | BT-549 breast 46.9% | MDA-MB-435 melanoma 29.2% | SW-620 colon 17.4% | HCT-116 colon 24.6% | HCC-2998 colon 17% | KM12 colon 20.2%
